Results as given in PubChem BioAssay (NCATS).
A number with no mark means an inactive call. Inconclusive results are not listed. Where a call stands in place of a potency, no number is given. Active and inactive are the calls of the source. Unless noted, the call rests on the fitted dose curve; in most records, active means well fitted curve in the direction sought with a large enough effect; inconclusive means small, poorly fitted or top-dose-only effect, or another doubt; inactive means no such curve, though single readings can be large; an effect the other way counts as inactive or inconclusive.

Columns and labels:
[1] = AP1 Signaling Pathway (AID 357; active means well fitted curve in either direction with a large enough effect, not every such curve was filed as active;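 further: ME-180 reporter cells stimulated with EGF at its EC50 level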); conditions: ME-180 AP-1-bla reporter, EGF-induced, beta-lactamase ratio, 5 h; at 17.2 µM (top of the series) unless noted
Method in brief: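 A ratiometric CCF4 readout (405 nm excitation; 460 and 530 nm emission) quantified AP-1-driven beta-lactamase in ME-180 cells after 5 h with compound and EC50 EGF; AC50 values were derived for activators and inhibitors.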

[2] = molecular target: Glucocorticoid receptor (Homo sapiens) (UniProt P04150); assay: GR-GFP Redistribution (AID 450;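 active means compounds whose dose series gives a full or clear partial fitted curve of increased nuclear translocation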; further: potency means the concentration at half of the fitted maximal effect)
Sequence of Glucocorticoid receptor (Homo sapiens) (P04150 whole entry, looked up, the tested form may be a part): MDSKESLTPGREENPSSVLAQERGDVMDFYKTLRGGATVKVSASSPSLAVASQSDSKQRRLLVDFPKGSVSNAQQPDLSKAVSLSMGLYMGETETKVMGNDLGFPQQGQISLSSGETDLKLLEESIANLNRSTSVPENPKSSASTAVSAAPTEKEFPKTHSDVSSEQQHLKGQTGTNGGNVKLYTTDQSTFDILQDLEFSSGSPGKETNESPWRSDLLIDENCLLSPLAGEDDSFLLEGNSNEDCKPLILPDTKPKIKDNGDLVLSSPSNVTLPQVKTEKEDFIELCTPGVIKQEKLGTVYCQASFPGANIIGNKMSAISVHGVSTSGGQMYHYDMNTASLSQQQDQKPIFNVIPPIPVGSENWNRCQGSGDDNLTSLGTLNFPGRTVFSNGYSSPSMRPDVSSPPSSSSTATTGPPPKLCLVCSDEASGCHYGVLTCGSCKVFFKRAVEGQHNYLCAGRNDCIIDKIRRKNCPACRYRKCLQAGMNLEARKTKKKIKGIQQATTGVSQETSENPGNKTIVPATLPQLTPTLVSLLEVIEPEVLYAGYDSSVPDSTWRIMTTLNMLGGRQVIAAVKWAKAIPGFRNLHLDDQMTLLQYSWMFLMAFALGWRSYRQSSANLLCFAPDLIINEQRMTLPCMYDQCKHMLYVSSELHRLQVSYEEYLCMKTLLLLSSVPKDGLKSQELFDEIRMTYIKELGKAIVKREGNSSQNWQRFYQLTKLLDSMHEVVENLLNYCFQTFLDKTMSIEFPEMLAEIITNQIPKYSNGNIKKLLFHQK

[3] = qHTS Assay for Identification of Small Molecule Agonists for Hypoxia Response Element Signaling Pathway (AID 914; active means well fitted activation curve with a large enough effect in the signal ratio, with a control signal flat, not every such curve was filed as active; the % refers to the signal ratio; further: potency means the concentration at half of the fitted maximal effect); conditions: ME-180 HRE-bla reporter, beta-lactamase ratio, CoCl2, 17 h; activation: active compounds read high
Method in brief: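 A beta-lactamase reporter under hypoxia response element control in ME-180 cells served as the system. Compound titrations plus EC50 CoCl2 ran 17 h at 37 degrees Celsius; AC50 values were fitted from %Activity.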

[4] = molecular target: Cytochrome P450 1A2 (Homo sapiens) (UniProt P05177); assay: p450-cyp1a2 (AID 410; calls by dose curve; further: potency means the concentration at half of the fitted maximal effect)
Sequence of Cytochrome P450 1A2 (Homo sapiens) (P05177 whole entry, looked up): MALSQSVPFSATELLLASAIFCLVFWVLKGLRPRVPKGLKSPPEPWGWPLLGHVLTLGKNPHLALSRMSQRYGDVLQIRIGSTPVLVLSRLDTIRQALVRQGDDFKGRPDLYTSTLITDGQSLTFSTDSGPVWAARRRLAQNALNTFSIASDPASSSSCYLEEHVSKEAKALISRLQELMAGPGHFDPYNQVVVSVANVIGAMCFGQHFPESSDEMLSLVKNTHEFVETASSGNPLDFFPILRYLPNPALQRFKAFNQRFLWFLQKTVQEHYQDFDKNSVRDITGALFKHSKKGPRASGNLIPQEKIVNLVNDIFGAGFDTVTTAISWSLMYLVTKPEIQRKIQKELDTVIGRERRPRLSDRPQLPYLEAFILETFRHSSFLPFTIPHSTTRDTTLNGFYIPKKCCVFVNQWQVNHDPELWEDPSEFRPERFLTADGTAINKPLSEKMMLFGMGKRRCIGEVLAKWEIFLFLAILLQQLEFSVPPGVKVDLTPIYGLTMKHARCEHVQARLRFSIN
Method in brief: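 Luminescent readout of luciferin formed from Luciferin-ME by human CYP1A2; data normalized against complete inhibition by 57 uM furafylline. Enzyme 20nM, substrate 100uM at Km, 100mM KPO4 buffer, 60 min reaction at room temperature.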

[5] = Stat Signaling Pathway (AID 446; active means well fitted curve in either direction with a large enough effect, not every such curve was filed as active;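 further: ME-180 cervical cancer cells given 40 pM IL-6 alongside compound; SIE-controlled beta-lactamase reporter measured as 460/530 nm FRET emission ratio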); conditions: ME-180 SIE beta-lactamase reporter, IL-6 stimulated, 5 h; at 17.2 µM (top of the series) unless noted
Method in brief: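 ME-180 cells carrying a SIE-driven beta-lactamase reporter are stimulated with 40 pM IL-6 for 5 h at 37C in the presence of compound. The 460/530 nm FRET substrate ratio is read after 2.5 h at RT. Data are normalised to 300 pM IL-6 and to 125 nM JAK inhibitor controls.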

[6] = molecular target: Glucocorticoid receptor (Homo sapiens) (UniProt P04150); assay: GR-EFC Redistribution (AID 451; calls by dose curve; further: potency means the concentration at half of the fitted maximal effect); conditions: CHO-K1 GR-EFC translocation, beta-gal luminescence, 2 h
Method in brief: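 CHO-K1 cells expressing nuclear EA and GR-ED fragments of b-gal; compounds titrated up to 46 uM final, 2 h at 37 C. GR nuclear translocation read as complemented b-gal luminescence after 1 h RT detection.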

[7] = molecular target: 3',5'-cyclic-AMP phosphodiesterase 4B (Homo sapiens) (UniProt Q07343); assay: qHTS Assay for Inhibitors of PDE-IV (AID 607; active means well fitted activation curve with a large enough effect in the main read-out, with a control signal flat, not every such curve was filed as active)
Sequence of 3',5'-cyclic-AMP phosphodiesterase 4B (Homo sapiens) (Q07343 whole entry, looked up): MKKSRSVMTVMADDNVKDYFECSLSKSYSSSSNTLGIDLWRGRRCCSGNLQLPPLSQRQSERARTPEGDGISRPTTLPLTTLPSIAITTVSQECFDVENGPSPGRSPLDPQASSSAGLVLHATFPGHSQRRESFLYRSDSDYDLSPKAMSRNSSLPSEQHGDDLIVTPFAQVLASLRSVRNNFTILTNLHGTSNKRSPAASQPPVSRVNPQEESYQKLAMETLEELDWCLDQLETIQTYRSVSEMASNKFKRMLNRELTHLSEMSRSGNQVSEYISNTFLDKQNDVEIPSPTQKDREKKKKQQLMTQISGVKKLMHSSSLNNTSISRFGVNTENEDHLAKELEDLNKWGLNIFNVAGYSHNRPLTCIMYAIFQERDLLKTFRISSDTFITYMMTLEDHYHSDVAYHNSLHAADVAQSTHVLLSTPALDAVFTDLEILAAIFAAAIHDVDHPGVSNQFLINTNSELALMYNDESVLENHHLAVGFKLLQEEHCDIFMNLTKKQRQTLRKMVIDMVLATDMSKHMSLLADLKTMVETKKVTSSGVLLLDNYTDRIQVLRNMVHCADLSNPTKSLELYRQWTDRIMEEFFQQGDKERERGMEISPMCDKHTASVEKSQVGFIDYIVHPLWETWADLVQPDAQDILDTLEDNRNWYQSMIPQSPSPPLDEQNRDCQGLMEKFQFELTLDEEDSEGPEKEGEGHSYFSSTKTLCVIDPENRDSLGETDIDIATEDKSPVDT
Method in brief: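 HEK293 ACTOne cells with CNG channel (1000/well), endogenous PDE4; membrane potential dye, compounds up to 22.9 uM final. Fluorescence Ex 535/Em 590; RO 20-1724 (100 uM final) as reference.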

[8] = molecular target: Guanine nucleotide-binding protein G(i) subunit alpha-1 (Homo sapiens) (UniProt P63096); assay: qHTS Assay for Inhibitors of RGS12 GoLoco Motif Activity (Green Fluorophore) (AID 879);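 further: negative values mean loss of peptide binding seen as reduced polarization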
Sequence of Guanine nucleotide-binding protein G(i) subunit alpha-1 (Homo sapiens) (P63096 whole entry, looked up): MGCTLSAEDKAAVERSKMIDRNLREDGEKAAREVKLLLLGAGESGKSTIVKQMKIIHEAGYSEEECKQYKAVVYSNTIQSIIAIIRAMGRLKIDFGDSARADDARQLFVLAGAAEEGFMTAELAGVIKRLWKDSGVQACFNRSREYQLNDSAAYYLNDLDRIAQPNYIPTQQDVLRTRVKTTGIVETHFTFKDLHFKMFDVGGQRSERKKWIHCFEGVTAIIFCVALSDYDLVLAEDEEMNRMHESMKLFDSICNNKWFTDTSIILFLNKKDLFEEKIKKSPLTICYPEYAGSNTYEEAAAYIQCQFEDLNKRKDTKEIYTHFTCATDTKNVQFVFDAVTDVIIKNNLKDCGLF
Method in brief: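 Fluorescence polarization assay: 50 nM Gαi1 with 10 nM FITC-labeled RGS12 GoLoco peptide in 10 mM Tris pH 7.5, 150 mM NaCl, 0.1 mM GDP, 0.05% NP40, 10 min at room temperature with compound.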

[9] = molecular target: Cytochrome P450 3A4 (Homo sapiens) (UniProt P08684); assay: qHTS Assay for Inhibitors and Substrates of Cytochrome P450 3A4 (AID 884); further: nearly all actives have a fitted effect of over 50% in size; further: potency means the concentration at half of the fitted maximal effect
Sequence of Cytochrome P450 3A4 (Homo sapiens) (P08684 whole entry, looked up): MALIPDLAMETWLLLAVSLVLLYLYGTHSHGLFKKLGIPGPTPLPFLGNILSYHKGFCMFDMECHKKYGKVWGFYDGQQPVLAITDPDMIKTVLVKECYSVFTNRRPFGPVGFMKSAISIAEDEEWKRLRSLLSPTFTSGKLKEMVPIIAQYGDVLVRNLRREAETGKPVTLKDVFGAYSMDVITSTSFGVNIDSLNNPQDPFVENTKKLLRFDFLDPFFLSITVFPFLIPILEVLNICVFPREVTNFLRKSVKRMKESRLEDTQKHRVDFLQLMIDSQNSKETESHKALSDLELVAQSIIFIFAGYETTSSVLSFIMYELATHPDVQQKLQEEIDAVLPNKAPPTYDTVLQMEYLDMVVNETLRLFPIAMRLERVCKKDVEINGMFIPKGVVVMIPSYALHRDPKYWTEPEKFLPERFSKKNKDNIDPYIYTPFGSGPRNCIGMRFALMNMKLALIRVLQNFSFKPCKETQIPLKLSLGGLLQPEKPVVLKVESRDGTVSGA
Method in brief: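 20 nM human CYP3A4 with 25 uM Luciferin-PPXE (at KM) in 200 mM KPO4, preincubated 10 min with compound; NADPH regeneration started a 60 min RT reaction. Luciferin detected by luminescence, normalized to 57 uM ketoconazole as full inhibition.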

[10] = molecular target: Cytochrome P450 3A4 (Homo sapiens) (UniProt P08684); assay: qHTS Assay for Activators of Cytochrome P450 3A4 (AID 885); further: nearly all actives have a fitted effect of over 65% in size; further: potency means the concentration at half of the fitted maximal effect
Method in brief: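 Human CYP3A4 (20 nM) with Luciferin-PPXE at 25 uM (its KM) in 200 mM KPO4; 10 min compound preincubation, then NADPH regeneration and 60 min reaction at RT. Luciferin read by luminescence; normalized to 57 uM ketoconazole full inhibition.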

[11] = molecular target: Pyruvate kinase (Leishmania mexicana) (UniProt Q27686); assay: qHTS Validation Assay for Inhibitors of Leishmania Mexicana Pyruvate Kinase (AID 945)
Sequence of Pyruvate kinase (Leishmania mexicana) (Q27686 2-499 E452W): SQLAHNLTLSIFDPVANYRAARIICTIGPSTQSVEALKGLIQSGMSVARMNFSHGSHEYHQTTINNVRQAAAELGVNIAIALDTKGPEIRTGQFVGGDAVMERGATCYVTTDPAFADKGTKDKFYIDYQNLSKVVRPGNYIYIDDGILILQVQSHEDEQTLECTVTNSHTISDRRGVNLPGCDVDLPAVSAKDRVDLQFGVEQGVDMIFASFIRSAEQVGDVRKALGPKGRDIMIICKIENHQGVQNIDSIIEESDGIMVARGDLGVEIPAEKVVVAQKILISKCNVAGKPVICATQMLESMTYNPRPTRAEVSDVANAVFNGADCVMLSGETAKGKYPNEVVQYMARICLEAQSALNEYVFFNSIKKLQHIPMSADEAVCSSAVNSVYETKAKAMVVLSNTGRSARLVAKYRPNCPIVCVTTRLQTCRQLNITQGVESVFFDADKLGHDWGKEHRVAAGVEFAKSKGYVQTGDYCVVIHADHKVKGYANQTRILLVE
Method in brief: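 Compounds are tested as eight-point concentration series. Reactions contain 0.2 nM LmPYK E451W, 0.5 mM PEP, 0.1 mM ADP, 7 mM MgCl2 and 50 mM KCl at pH 7.2, run 1 h at room temperature, then read by PKLight luminescence.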

[12] = molecular target: Pyruvate kinase PKM (Homo sapiens) (UniProt P14618); assay: qHTS Assay for Activators of Human Muscle Pyruvate Kinase (AID 954; active means well fitted curve in the direction sought with a large enough effect, not every such curve was filed as active)
Sequence of Pyruvate kinase PKM (Homo sapiens) (P14618 whole entry, looked up): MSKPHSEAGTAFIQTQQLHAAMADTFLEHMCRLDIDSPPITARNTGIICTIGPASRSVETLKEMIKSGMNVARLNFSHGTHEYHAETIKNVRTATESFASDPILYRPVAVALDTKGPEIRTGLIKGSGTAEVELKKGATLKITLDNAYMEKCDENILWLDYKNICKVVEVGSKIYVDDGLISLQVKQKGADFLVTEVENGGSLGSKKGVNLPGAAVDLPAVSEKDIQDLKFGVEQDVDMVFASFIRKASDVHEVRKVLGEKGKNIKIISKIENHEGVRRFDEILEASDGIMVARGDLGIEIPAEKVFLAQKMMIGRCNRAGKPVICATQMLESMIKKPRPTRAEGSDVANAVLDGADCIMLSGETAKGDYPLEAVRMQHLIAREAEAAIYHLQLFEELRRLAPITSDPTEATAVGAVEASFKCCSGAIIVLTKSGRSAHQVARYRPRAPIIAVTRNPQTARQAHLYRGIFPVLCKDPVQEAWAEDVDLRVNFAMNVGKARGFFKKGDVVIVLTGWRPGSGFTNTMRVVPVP
Method in brief: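 Purified human PKM2 (0.1 nM) with 0.5 mM PEP (Km) and 0.1 mM ADP in 50 mM imidazole pH 7.2, KCl, MgCl2, 1 h at room temperature; ATP formed read by coupled luciferase luminescence. Normalized to no-enzyme/110 uM thiadiazolimine inhibition; 0.3 nM enzyme column for activation.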

[13] = molecular target: Alpha-galactosidase A (Homo sapiens) (UniProt P06280); assay: Counterscreen for Glucocerebrosidase Inhibitors: qHTS Assay for Human alpha-Galactosidase at pH 4.5 (AID 992)
Sequence of Alpha-galactosidase A (Homo sapiens) (P06280 whole entry, looked up): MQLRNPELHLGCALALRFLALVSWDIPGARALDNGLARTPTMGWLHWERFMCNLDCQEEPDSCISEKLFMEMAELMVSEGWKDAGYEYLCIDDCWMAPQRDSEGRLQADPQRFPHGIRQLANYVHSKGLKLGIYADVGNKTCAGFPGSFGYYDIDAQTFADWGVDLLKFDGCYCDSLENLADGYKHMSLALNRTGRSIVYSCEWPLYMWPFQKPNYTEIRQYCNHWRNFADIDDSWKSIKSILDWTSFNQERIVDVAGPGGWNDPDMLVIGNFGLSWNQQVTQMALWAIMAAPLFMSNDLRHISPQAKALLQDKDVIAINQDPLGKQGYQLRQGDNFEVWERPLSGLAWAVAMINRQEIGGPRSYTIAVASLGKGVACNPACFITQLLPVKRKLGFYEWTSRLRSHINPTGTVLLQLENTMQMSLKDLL
Method in brief: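 Human enzyme (2 nM) with 80 uM 4-methylumbelliferyl alpha-D-galactopyranoside in 50 mM citric acid, 0.005% Tween-20, pH 4.5, 20 min at room temperature. Compounds 0.7 nM–77 uM; fluorescence Ex 365/Em 440 after pH 10 stop; AC50 from Hill fits.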

[14] = molecular target: Mitogen-activated protein kinase 10 (Mus musculus) (UniProt Q61831); assay: JNK3 AlphaScreen Assay (AID 530; active means well fitted curve in either direction with a large enough effect, not every such curve was filed as active;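 further: kinase came from lysate of stimulated human HepG2 cells; signal reports phosphorylation of biotinylated GST-cJun 1-79 at Ser73 with 10 µM ATP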)
Method in brief: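 Pre-activated (IL-1β/TNFα) JNK3 in HepG2 lysates phosphorylates biotin-GST-cJun(1-79), 10 uM ATP; anti-phospho-cJun(Ser73) AlphaScreen read at room temperature, pH 7.6 Tris buffer. Compounds pre-incubated 15 min as titrations.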

[15] = molecular target: Cytochrome P450 2C19 (Homo sapiens) (UniProt P33261); assay: qHTS Assay for Inhibitors and Substrates of Cytochrome P450 2C19 (AID 899); further: potency means the concentration at half of the fitted maximal effect; nearly all actives have a fitted effect of over 60% in size
Sequence of Cytochrome P450 2C19 (Homo sapiens) (P33261 whole entry, looked up): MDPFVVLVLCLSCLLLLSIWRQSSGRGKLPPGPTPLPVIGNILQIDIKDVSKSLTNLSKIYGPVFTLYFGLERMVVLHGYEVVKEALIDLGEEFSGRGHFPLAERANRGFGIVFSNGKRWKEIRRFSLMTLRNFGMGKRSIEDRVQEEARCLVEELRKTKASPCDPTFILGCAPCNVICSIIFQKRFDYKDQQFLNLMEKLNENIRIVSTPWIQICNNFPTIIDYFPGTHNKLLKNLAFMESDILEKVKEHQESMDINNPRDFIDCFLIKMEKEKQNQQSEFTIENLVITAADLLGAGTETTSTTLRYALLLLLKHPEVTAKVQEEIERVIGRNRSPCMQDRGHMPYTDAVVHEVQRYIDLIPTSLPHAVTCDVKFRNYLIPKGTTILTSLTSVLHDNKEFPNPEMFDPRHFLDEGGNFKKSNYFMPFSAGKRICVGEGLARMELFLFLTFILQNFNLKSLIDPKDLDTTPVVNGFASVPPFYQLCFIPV
Method in brief: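 5 nM human CYP2C19 with 10uM Luciferin-H EGE (at KM) in 50mM KPO4, compound preincubated 10 min at 37C, then NADPH regeneration for 60 min at 37C. Luciferin read by luminescence after detection reagent; normalized to 57uM ketoconazole as full inhibition.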

[16] = qHTS Assay for Identification of Small Molecule Agonists for Thrombopoietin (TPO) Signaling Pathway (AID 917)
Method in brief: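 Murine Ba/F3 cells stably expressing human TPO receptor and a Glycoprotein IIb promoter–luciferase reporter were IL-3-starved overnight, then treated with compounds plus TPO (26 pM final, its EC50) for 24 hrs at 37 C; luminescence was read.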

[17] = molecular target: Muscarinic acetylcholine receptor M1 (Rattus norvegicus) (UniProt P08482); assay: qHTS Assay for Antagonists of Acetylcholine Muscarinic M1 Receptor: Kinetic Measurement of Intracellular Calcium Response (AID 943);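 further: Fluo-4 calcium signal as peak divided by basal fluorescence over 4 min; nearly all actives have a fitted effect of over 75% in size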
Method in brief: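 Rat M1-CHO cells, 2000/well, overnight → Fluo-4 no-wash dye with probenecid, 1 h 37C → compound 10 min, room temp → basal read 6 s → carbachol EC80 (100 nM) → 4 min kinetic read; peak/basal.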

[18] = molecular target: alpha-glucosidase (Oryza sativa, rice) (UniProt Q653V4); assay: Counterscreen for Glucocerebrosidase Inhibitors: qHTS Assay for Rice alpha-Glucosidase at pH 5.0 (AID 997)
Method in brief: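 Rice alpha-glucosidase (4 nM final) with 400 uM 4-methylumbelliferyl-alpha-D-glucopyranoside in citrate buffer pH 5.0, 20 min at room temperature, stopped at pH 10; fluorescence 365/440 nm, compounds 0.7 nM–77 uM, AC50 from Hill fits.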

[19] = molecular target: Cytochrome P450 2C9 (Homo sapiens) (UniProt P11712); assay: qHTS Assay for Inhibitors and Substrates of Cytochrome P450 2C9 (AID 883); further: potency means the concentration at half of the fitted maximal effect; nearly all actives have a fitted effect of over 60% in size
Method in brief: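 Human CYP2C9 (10nM) with Luciferin-H at 100uM (its KM) in 25mM KPO4; compound preincubated 10 min at 37C, then NADPH regeneration for 60 min at 37C. Luciferin read by luminescence after detection reagent; normalized to 57uM sulphaphenazole as full inhibition.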

[20] = qHTS Assay for Identification of Small Molecule Antagonists for NFkB Signaling Pathway (AID 895; active means well fitted inhibition curve with a large enough effect in the signal ratio, with a control signal flat, not every such curve was filed as active; the % refers to the signal ratio; further: potency means the concentration at half of the fitted maximal effect)
Method in brief: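 ME-180 NFkB-bla cells (beta-lactamase under NFkB response element), plated overnight, treated with compound then 10 pM TNF alpha (about EC50) for 5 hrs at 37 C. LiveBLAzer FRET read at 460/530 nm emission, 405 nm excitation.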

[21] = NFAT Signaling Pathway (AID 444; active means well fitted curve in either direction with a large enough effect, not every such curve was filed as active;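 further: carbachol stimulus at about its EC50 of 1 µM final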); conditions: Jurkat NFAT-bla M1, carbachol, beta-lactamase ratio, 5 h; at 17.2 µM (top of the series) unless noted
Method in brief: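 Jurkat cells with NFAT-driven β-lactamase reporter and co-expressed M1 receptor, stimulated with carbachol (final 1 uM, ~EC50), compound titration, 5 h at 37 °C. CCF4 loaded 1 h at RT; 460/530 nm ratio gave %activity and AC50.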

COCCNC(=O)c1c(N)n(CCC2=CCCCC2)c2nc3ccccc3nc12
activity change, negative = inhibition [1]: 28.7% | Potency [2]: > 20.6 µM | Potency [3]: 10 µM (active)

C=CCN1CCc2c(cc(O)c(O)c2Br)[C@H](c2ccccc2)C1
Potency [4]: 12.6 µM (active) | activity, negative = inhibition [5]: 7.2% [at 38 µM] | Potency [2]: > 46 µM | Potency [6]: > 46 µM | Potency [7]: inactive | outcome [8]: inactive | Potency [9]: inactive | Potency [10]: 20 µM (active) | Potency [11]: inactive | outcome [12]: inactive | outcome [13]: inactive

CCCCC[C@H](O)c1cccc(OCc2ccc3ccccc3n2)c1
Potency [4]: 0.794 µM (active) | activity, negative = inhibition [5]: -0.505% [at 38 µM] | Potency [2]: > 46 µM | Potency [6]: > 46 µM | Potency [14]: inactive | outcome [8]: inactive | Potency [10]: inactive | Potency [15]: 6.31 µM (active) | Potency [16]: inactive | Potency [17]: inactive | Potency [11]: inactive | outcome [12]: inactive | outcome [13]: inactive | outcome [18]: inactive

C#CCN1C(C)=C(C(=O)OC)[C@@H](c2cccc([N+](=O)[O-])c2)C(C(=O)OCC)=C1C
Potency [4]: 12.6 µM (active) | activity, negative = inhibition [5]: -3.77% [at 38 µM] | Potency [2]: > 46 µM | Potency [6]: > 46 µM | Potency [14]: inactive | Potency [7]: inactive | outcome [8]: inactive | Potency [19]: 0.316 µM (active) | Potency [9]: 3.16 µM (active) | Potency [10]: inactive | Potency [20]: 3.55 µM (active) | Potency [15]: 5.01 µM (active) | Potency [16]: inactive | Potency [11]: inactive | outcome [12]: inactive | outcome [13]: inactive

C[C@H](N)C1CCC(C(=O)Nc2ccncc2)CC1 (some centres not stated)
Potency [4]: inactive | activity change, negative = inhibition [21]: 3.2% [at 38 µM] | activity, negative = inhibition [5]: -8.56% [at 38 µM] | Potency [2]: > 46 µM | Potency [6]: > 46 µM | Potency [14]: inactive | Potency [7]: inactive | outcome [8]: inactive | Potency [10]: inactive | Potency [20]: 7.94 µM (active) | Potency [11]: inactive | outcome [12]: inactive | outcome [13]: inactive
